Hits are enriched below; roughly 19% of the tested compounds scored in any of these assays.
HT1080NT lethal – kills 2HG-producing HT-1080-NT fibrosarcoma cells | Potency, µM (titrated, usually from 46.1 µM), for inactives: top-dose activity, negative = less viability, most hits filed as cytotoxic | hit rate 1.6% among 360,000 | HT-1080-NT fibrosarcoma viability, CellTiter-Glo ATP luminescence, 48 h | AID 686970;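 note: NT is the 2HG producing partner of a matched IDH1 knockdown line; potency is the fitted concentration of half-maximal effect; 0% = DMSO-treated cells and -100% = media-only wells without cells; nearly all actives have a fitted effect of over 55% in size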
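750 cells/well, RPMI + 5% FBS; 2 h settle, compound pin-transfer, 48 h at 37 degrees C. CellTiter-Glo 10 min RT, luminescence. Normalized to DMSO and media-only wells.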
TDP1 cell noCPT – qHTS for Inhibitors of human tyrosyl-DNA phosphodiesterase 1 (TDP1): qHTS in cells in absence of CPT; hit rate 15% among 420,000; Potency, µM (titrated, usually from 46.2 µM), for inactives: at the top dose activity change, negative = growth inhibition, actives largely listed as inhibitors; AID 686978, 2013; DT40 Tdp1-/- hTDP1 cells, no CPT, ATP luminescence, 48 h; note: potency is the fitted concentration of half-maximal effect; nearly all actives have a fitted effect of over 55% in size
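Camptothecin absent (DMSO only). Human TDP1-complemented DT40 knockout cells, 400 cells/well, 37 °C for minimum 48 hr; ATP measured via CellTiter-Glo, 30 min dark incubation, luminescence.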
HT1080 IDH1KD tx – toxicity to HT-1080 IDH1 knockdown cells (counter line); AID 686971; HT-1080 IDH1 knockdown viability, ATP luminescence, 48 h; hit rate 2% among 360,000; Potency, µM (series often up to 46.1 µM), for the others: top-dose activity, negative = toxicity, hits mostly cytotoxic;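 note: potency is the fitted concentration of half-maximal effect; 0% = DMSO wells and -100% = cell-free medium wells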
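HT-1080-IDH1KD cells (IDH1 knocked down), 750/well in RPMI with 5% FBS, treated with compound 48 h at 37 degrees C. Viability by CellTiter-Glo luminescence, normalised to DMSO and no-cell wells; concentration-response curves classed.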
TDP1 cell CPT – DT40-hTDP1 cell growth loss with CPT | chicken DT40 Tdp1-/-;hTDP1 cells + 20 nM CPT, ATP luminescence, 48 h | Potency, µM (titrated, usually from 46.2 µM), without a hit: at the top dose activity change, negative = growth inhibition, hits mostly inhibitors | hit rate 12% among 420,000; note: potency is the fitted concentration of half-maximal effect; nearly all actives have a fitted effect of over 55% in size
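Cell growth measured by CellTiter-Glo luminescence after a minimum 48 h, 37 C compound exposure with 20 nM CPT in Tdp1-knockout DT40 cells stably expressing hTDP1, seeded 400/well; qHTS titration format.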
IL-1B inflam inh – blocks inflammasome-driven IL-1 beta release. activity change, % at 57.5 µM. THP-1 LPS/ATP IL-1B secretion, AlphaLISA, 16 h; active compounds read low. AID 743279. hit rate 4.7% among 360,000; in the data active = activity change below about -50%; inconclusive = mostly about -30% to -49%
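THP-1 cells pretreated 1 hr with compounds (up to 57.5 uM final), then stimulated with LPS (250 ng/mL final) plus ATP (1.25 mM final); secreted IL-1B measured by AlphaLISA after 16 hr, decreased signal indicating inhibition.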
* hit, by the source's call; ? = inconclusive; · = not tested or not shown; [ ] = another dose, or the depositor's remark. Unless noted, calls come from the whole dose curve; as a rule, active = well fitted curve in the direction sought with a large enough effect; inconclusive = small, poorly fitted or top-dose-only effect, or another doubt; inactive = no such curve, though single readings can be large; an effect the other way counts as inactive or inconclusive. Unless noted, % is set by controls: 0 for no effect and ±100 for the full control effect.

SMILES	HT1080NT lethal	TDP1 cell noCPT	HT1080 IDH1KD tx	TDP1 cell CPT	IL-1B inflam inh
CC1CCN(c2nc3c(c(=O)n(C)c(=O)n3C)n2Cc2ccccc2)CC1	-14%	?	-3%[9.24 µM]	-26%	-62*
CC1CCN(CC(=O)Nc2ccc(S(=O)(=O)N3CCCC(C)C3)cc2)CC1 (stereo unspecified)	-8%	-12%	-8%	?	-51*
Cc1c(C(=O)Nc2nc(-c3ccc(F)cc3)ns2)oc2ccc(Br)cc12	·	-8%	·	9%	·
O=C(NCC1CCCO1)c1csc(Nc2cccc3ccccc23)n1 (stereo unspecified)	?	15µM*	-6%	18µM*	-14
CC1CCCC(C)N1C(=O)COC(=O)c1cc(=O)[nH]c2ccccc12 (stereo unspecified)	15%	-15%	13%	31%	15
COc1ccc(-c2cccc(NC(=O)c3ccc4c(c3)OCO4)c2)nn1	6%	?	2%	?	-11
O=C(NCCc1ccccc1)C1CCN(c2nc3ccccc3o2)CC1	4%	-14%	-4%	-9%	-4
COc1ccccc1N1CCN(C(=O)c2ccc(CS(=O)c3ccccc3C)o2)CC1 (stereo unspecified)	·	13µM*	·	12µM*	·
COc1cccc(N2CCN(C(=O)c3ccc(CS(=O)c4ccc(C)cc4)o3)CC2)c1 (stereo unspecified)	0.21µM*	0.52µM*	0.29µM*	0.58µM*	31
COc1cccc(CN(C(=O)c2ccc(C(C)(C)C)cc2)C2CCS(=O)(=O)C2)c1 (stereo unspecified)	·	-35%	·	?	·
CCOc1ccc(N(CC(=O)NCCc2ccccc2)C(=O)CCC(=O)Nc2nccs2)cc1	-4%	6%	-17%	-14%	-7
Cc1c(C)n(Cc2ccccc2)c2ccc(C(=O)OCCCN(C)C)cc12	15µM*	21µM*	13µM*	?	-109*
CCOc1ccc(CC(=O)C2=C(N3CCOCC3)CC(C)(C)CC2=O)cc1OCC	10%	-21%	21%	-10%	-13
COc1cccc(C(=O)N2CCC[C@H]2C(=O)N2CCC[C@H]2C(=O)NCc2ccc(F)cc2F)c1	11%	?	7%	-27%	26
Cc1cc(C(c2ccc(O)cc2)c2cc(C)c(O)cc2C)c(C)cc1O	?	-5%	?	?	-82*
COc1ccc(C2SCC(=O)N2c2ccc(OC)cc2)cc1 (stereo unspecified)	-2%	7%	-8%	-14%	2
Cc1ccc(C(=O)N/C(=C/c2ccc(N(C)C)cc2)C(=O)NCC2CCCO2)cc1 (stereo unspecified)	-10%	-13%	-9%	1%	-2
Cc1ccc(CNC(=O)c2cc3c(-c4ccc(Cl)cc4)nn(C)c3s2)o1	-28%	?	-21%	?	?
COc1cccc(NC(=O)CN(C)C(=O)COc2ccccc2Cc2ccccc2)c1	-5%	29µM*	-12%	?	26
S=C(NCc1ccncc1)Nc1ccc(Cl)cc1Cl	-2%	-18%	-5%	?	22
CN(Cc1cccc(Cl)c1)C(=O)C1CSC2(C)CCC(=O)N12 (stereo unspecified)	12%	21µM*	16%	18µM*	15
O=C(Nc1ccc(Br)cc1)c1cccn1-c1ncc(C(F)(F)F)cc1Cl	?	?	11µM*	16µM*	-23
CNC(=O)c1cc(NC(=O)N(CCC#N)CCN(C(=O)NC(Cc2ccccc2)C(=O)NC(CC(C)C)C(=O)NC)c2ccccc2)ccc1OC (stereo unspecified)	3%	-39%	0%	?	12
CC(=O)OC1CC2C(C)(C)CCC(=O)[C@@]2(C)C2CC[C@@]3(C)C(c4ccoc4)OC(=O)C4OC43[C@]12C (stereo partly specified)	·	16%	·	11%	·
CCOC(=O)c1cccc(COC(=O)c2cccc(-c3nnc(-c4ccccc4)o3)c2)c1	13%	16µM*	12%	26µM*	-10
CCCCN(C(=O)c1c(-c2ccccc2)noc1C)c1c(N)n(CCC)c(=O)[nH]c1=O	15%[9.24 µM]	-3%	-7%	3%	-9

Source: PubChem
